The text below walks through data of PubChem BioAssay (Tox21).

Values joined by “and” are separate entries in the source; they are usually repeats but may differ in a detail not shown here. Identical values can stand only once. Records with an inconclusive call do not appear. A call without a number means that no potency is given here. Active and inactive are the calls of the source. Calls follow the shape of the dose curve; as a rule, active = well fitted cell-killing curve with a large enough effect in the repeat runs; inconclusive = weak or mixed curves, or effect the other way; inactive = flat fitted curve, though single readings scatter.
Potency is read from the fitted curve at half-maximal effect.

The nature of this test: cAMP Responsive Elements (CRE) small molecule antagonists, cell-based qHTS assay: qHTS cell viability counter screen (AID 2060913). Also: nearly all actives have a fitted effect of over 40% in size. The following applies: CRE-bla HEK293T viability, CellTiter-Glo luminescence, 5 h; series mostly up to 92.4 µM. The procedure, abridged: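 CRE-bla HEK293T cells were seeded in assay medium with 10% dialyzed FBS, incubated 18 hrs at 37 C, then exposed to compounds plus 0.25 uM final NKH477 for 3 hrs. Viability was read by CellTiter-Glo luminescence after 30 min, in the same wells.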
`Nc1c(Cl)c(Cl)c(Cl)c(Cl)c1Cl`: the Potency result is “inactive”.

In the case of `NS(=O)(=O)C(F)(F)C(F)(F)C(F)(F)C(F)(F)C(F)(F)C(F)(F)C(F)(F)C(F)(F)F`, the Potency entry is “inactive”.

For the molecule `NC(=O)O`, the Potency entry was “inactive”.

In the case of `N#Cc1nn(-c2c(Cl)cc(C(F)(F)F)cc2Cl)c(N)c1S(=O)C(F)(F)F` (stereo not given), the Potency result was “inactive”.

Take `CCCSP(=S)(OCC)Oc1ccc(SC)cc1` (stereo not given): the Potency entry is “inactive”.

`Brc1ccc(Oc2cc(Br)c(Br)cc2Br)c(Br)c1`: the Potency result is “inactive”.

As for `CC(C)(C)OOC(C)(C)CCC(C)(C)OOC(C)(C)C`, the Potency entry is “inactive”.

Take `Nc1nc(N)nc(NC2CC2)n1`: the Potency entry is “inactive”.

Take `O=[N+]([O-])c1ccc(Cl)c([N+](=O)[O-])c1`: the Potency was 27.7 µM (active) and 57 µM (active).

For the molecule `CNC(C)Cc1ccccc1OC` (stereo not given), the Potency result is “inactive”.

For the molecule `Cc1cc(C)c(C2=C(OC(=O)CC(C)(C)C)C3(CCCC3)OC2=O)c(C)c1`, the Potency result was “inactive”.

In the case of `O=C(O)C(Cl)Br` (stereo not given), the Potency result is “inactive”.

Turning to `COC[C@@H](NC(C)=O)C(=O)NCc1ccccc1`, the Potency result was “inactive”.

In the case of `CNP(=O)(OC)Oc1ccc(C(C)(C)C)cc1Cl` (stereo not given), the Potency entry is “inactive”.

With `O.O.O.O.O.O.O.O=S(=O)([O-])[O-].[Co+2]`, the Potency entry is “inactive”.

For `O=C(O)CCCOc1ccc(Cl)cc1Cl`, the Potency entry is “inactive”.

With `CCCCCCCc1ccc(O)cc1`, the Potency result was “inactive”.

As for `O=[N+]([O-])c1cc(C(F)(F)F)cc([N+](=O)[O-])c1Cl`, the Potency entry is “inactive”.

As for `c1ccc2nc(N3CCNCC3)ccc2c1`, the Potency entry is “inactive”.

In the case of `CCN(CCO)CCn1c(Cc2ccccc2)nc2c1c(=O)n(C)c(=O)n2C`, the Potency result is “inactive”.

As for `O=C1C[C@@H]2OCC=C3CN4CC[C@]56c7ccccc7N1[C@H]5[C@H]2[C@H]3C[C@H]46`, the Potency result is “inactive”.

Take `CCCN(CCC)CCc1c[nH]c2ccccc12`: the Potency result was “inactive”.

Turning to `Cc1cccc(C)c1NC1=NCCCS1`, the Potency entry was “inactive”.

With `N#CC(Br)Br`, the Potency result is “inactive”.

`Cc1cc(C)nc(Nc2ccccc2)n1`: the Potency entry was “inactive”.

As for `[Hg+2].[I-].[I-]`, the Potency is 54.5 µM (active).

Take `CNC(=O)O/N=C(\C)C(C)S(C)(=O)=O` (stereo not given): the Potency entry is “inactive”.

`CCSC(C)CC1CC(=O)C(/C(CC)=N/OC/C=C/Cl)=C(O)C1` (stereo not given): the Potency result was “inactive”.

As for `CC(Cl)C(C)Cl` (stereo not given), the Potency entry was “inactive”.

Regarding `O=[N+]([O-])c1cc(Cl)c(Cl)c(Cl)c1`, the Potency entry was “inactive”.

Regarding `CN(C)c1ccc(N(C)C)cc1`, the Potency entry was “inactive”.

`COP(N)(=S)Oc1ccccc1C(=O)OC(C)C` (stereo not given): the Potency result was “inactive”.

On to `CCCC[N+](=O)[O-]`, for which the Potency entry is “inactive”.

Consider `CC(C)NCC(O)c1ccc(N)c(C#N)c1` (stereo not given), for which the Potency entry was “inactive”.

Turning to `c1ccc2c(c1)[nH]c1cnccc12`, the Potency entry is “inactive”.

In the case of `O=C(N[C@@H]1N=C(c2ccccc2F)c2cccc3c2N(CC3)C1=O)c1cc2ccccc2[nH]1`, the Potency result is “inactive”.

As to `CCN(CC)C(=O)[C@@H]1C=C2c3cccc4[nH]cc(c34)C[C@H]2N(C)C1`, the Potency entry was “inactive”.

Take `CO/C=C(/C(=O)OC)c1ccccc1Oc1cc(Oc2ccccc2C#N)ncn1`: the Potency was 65.2 µM (active).

For the molecule `COP(=S)(OC)Oc1c(Cl)cc(C)cc1Cl`, the Potency result is “inactive”.

As for `CCC(CC)Nc1c([N+](=O)[O-])cc(C)c(C)c1[N+](=O)[O-]`, the Potency result was “inactive”.
